ssDAF12 agonist = S. stercoralis DAF-12 nuclear receptor activators, primary screen, cell-based, luminescence, HEK293, GRIP1 co-expression, lit1-tk-luc | Nuclear hormone receptor DAF-12 (Strongyloides stercoralis) | HEK293 ssDAF-12/GRIP1 lit1-tk-luc reporter; % of 3 µM dafachronic acid response | activation, % at 6.8 µM | hit rate 1% among 370,000;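 active = activation above the mean over all tested compounds plus 3 SD, cut at about 0.9% in these data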;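 also: 0% = DMSO-only wells and 100% = 3 µM delta7-dafachronic acid wells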
DAX1 inh-1 = DAX1 (NR0B1) inhibitors, primary screen, cell-based, HEK293, Gal4-DAX1, luciferase luminescence; Nuclear receptor subfamily 0 group B member 1 (Homo sapiens), P51843; HEK293 Gal4-DAX1 luciferase reporter; inhibition, % at 6.75 µM; hit rate 0.99% among 340,000; AID 504766, 2011;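 active = inhibition above the mean over all tested compounds plus 3 SD, cut at about 4.2% in these data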;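 also: 0% = DAX1-transfected cells with DMSO and 100% = empty-vector control cells with DMSO; inhibition shows as a rise in luminescence from relieved DAX1 repression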
Target sequence (P51843 207-470 limits assumed): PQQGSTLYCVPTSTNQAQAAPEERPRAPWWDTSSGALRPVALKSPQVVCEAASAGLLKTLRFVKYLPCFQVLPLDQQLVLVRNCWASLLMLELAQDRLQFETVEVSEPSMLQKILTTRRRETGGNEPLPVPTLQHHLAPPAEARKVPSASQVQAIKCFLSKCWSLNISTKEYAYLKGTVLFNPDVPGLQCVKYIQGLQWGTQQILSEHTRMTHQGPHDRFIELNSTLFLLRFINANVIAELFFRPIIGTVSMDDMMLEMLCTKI
hcDAF-12 act = H. contortus DAF-12 nuclear receptor activators, primary screen, cell-based, luminescence, HEK293, lit1-tk-luc reporter | hit rate 1.4% among 370,000 | activation, % at 6.8 µM | HEK293 hcDAF-12 lit1-tk-luc reporter; 0% DMSO, 100% Δ7-dafachronic acid;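 active = activation above the mean of all tested compounds plus 3 SD, cut at about 5.5% in these data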;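 also: 100% = response to 3 µM Δ7-dafachronic acid high control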
DAX1 inh-2 = DAX1 (NR0B1) inhibitors on StAR promoter, primary screen, cell-based, luminescence, SF-1 (NR5A1), full-length DAX-1; HEK293T StAR-luciferase reporter, SF-1/DAX-1 repression relief; inhibition, % at 6.8 µM; hit rate 1.1% among 370,000; AID 652010, 2013;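 active = inhibition above the mean over all tested compounds plus 3 SD, cut at about 3.6% in these data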;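 also: 0% = DAX-1 cells with DMSO and 100% = cells lacking DAX-1 with DMSO; higher inhibition means more luminescence from relief of DAX-1 repression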
AHR activator = AHR activators, primary screen, cell-based, luminescence, luciferase reporter, human. Aryl hydrocarbon receptor (Homo sapiens), P35869. AHR-responsive luciferase reporter cells. activation, % at 5 µM. hit rate 2.5% among 320,000; in the data active = activation above about 47%;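 also: 0% = vehicle wells and 100% = reference agonist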
hgDAF-12 ag = H. glycines DAF-12 receptor agonists, primary screen, cell-based, luminescence, HEK293, GAL4 fusion, UAS-luciferase | activation, % at 6.8 µM | Nuclear hormone receptor DAF-12 (Heterodera glycines), GAL4 fusion | hit rate 1.8% among 370,000 | AID 687014, 2013 | HEK293 GAL4-hgDAF12 UAS-luciferase reporter, agonist luminescence; normalized to butyrate control;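 active = activation above a cutoff set at the mean of all screened compounds plus 3 SD, cut at about 10% in these data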;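 also: 0% = DMSO wells and 100% = sodium butyrate wells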
DAX1 conf = DAX1 (NR0B1) inhibitors relieving SF-1 repression, confirmation, cell-based, luminescence, HEK293T, full-length DAX-1, SF-1 activated StAR promoter; shares compounds with DAX1 inh-2; HEK293T StAR-promoter luciferase reporter, SF-1/DAX-1 repression; inhibition, % at 6.8 µM; hit rate 87% among 2,400; AID 652134, 2013;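 active = inhibition above the average of every tested compound plus 3 SD, cut at about 3.8% in these data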;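 also: 0% = DAX-1 cells with DMSO and 100% = no DAX-1 control cells with DMSO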
Target sequence (P51843 whole entry, looked up): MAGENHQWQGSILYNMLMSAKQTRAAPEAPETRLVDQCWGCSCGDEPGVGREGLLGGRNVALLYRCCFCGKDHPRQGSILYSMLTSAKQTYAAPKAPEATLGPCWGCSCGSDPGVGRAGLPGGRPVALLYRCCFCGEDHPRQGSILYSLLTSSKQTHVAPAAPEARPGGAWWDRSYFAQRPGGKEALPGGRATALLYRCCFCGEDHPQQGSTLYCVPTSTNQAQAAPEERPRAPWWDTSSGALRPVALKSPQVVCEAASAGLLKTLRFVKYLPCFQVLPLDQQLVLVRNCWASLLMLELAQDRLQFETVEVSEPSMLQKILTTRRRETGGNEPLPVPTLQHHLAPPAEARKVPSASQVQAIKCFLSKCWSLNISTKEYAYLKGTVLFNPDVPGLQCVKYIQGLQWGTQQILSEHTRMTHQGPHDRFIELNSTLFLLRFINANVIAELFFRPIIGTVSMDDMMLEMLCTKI
SF1 AF2mut Luc = StAR reporter signal changes without DAX1, counter-screen for DAX1 inhibitor project, cell-based, luminescence, AF-2 mutant SF-1, transactivation | hit rate 78% among 2,400 | inhibition, % at 6.8 µM | shares compounds with DAX1 inh-2 | HEK293 StAR-luciferase, SF-1 AF2 mutant | AID 652136, 2013;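 active = inhibition above the mean of all tested compounds plus 3 SD, cut at about 3% in these data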;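 also: 0% = DAX-1 transfected cells with DMSO and 100% = cells without DAX-1 with DMSO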
The depositor's hits bear a star; x = not tested or not shown. The list is not random: actives were taken first. Their share in the collection is about 5.7%.

SMILES | ssDAF12 agonist | DAX1 inh-1 | hcDAF-12 act | DAX1 inh-2 | AHR activator | hgDAF-12 ag | DAX1 conf | SF1 AF2mut Luc
CCOc1ccc(C(=O)O/N=C(\N)c2ccccn2)cc1OCC | -0.3 | 1.4 | 2.4 | 6.3* | 7.5 | 11.7* | 2.8 | 4.5*
COc1cccc(NC(=O)[C@H](NC(=O)[C@@H]2Cc3ccccc3CN2)c2ccccc2)c1 | -0.4 | -0.1 | 2.5 | 4.9* | 7.9 | 6.2 | 4.1* | 2.8
CCc1cc2c(=O)c(-c3cnn(-c4ccccc4)c3)c(C)oc2cc1OCC(=O)Nc1cccc(C)c1 | -1.1 | 0.7 | -0.5 | -0.5 | 1.9 | -1.7 | x | x
Cc1cccc(C)c1-n1nnnc1C(c1ccccc1OC(F)(F)F)N1CCN(C/C=C/c2ccccc2)CC1 (stereo unspecified) | -0.8 | x | -0.8 | 4.7* | x | 5.7 | -3.5 | -1.1
Cc1ccc(N=C/C(C(=O)C(F)(F)F)=C(\O)c2cccs2)cc1 | 0.5 | -2.7 | 6.5* | 4.5* | 22.0 | 5.4 | 18.4* | 6.2*
O=C(c1cc([N+](=O)[O-])ccc1N1CCOCC1)N1CCN(c2ccccc2)CC1 | 0.5 | 1.2 | 0.9 | 13.8* | 3.2 | -3.7 | 17.4* | -5.6
Cc1ccc(-c2c(C)sc(=NC(=O)c3ccco3)n2C)cc1 | -0.1 | 0.8 | 2.3 | 5.2* | -0.5 | 8.8 | 6.8* | 3.0*
COCC(C)NC(=O)CSc1nc2ccccc2c(=O)n1CCc1ccc(S(N)(=O)=O)cc1 (stereo unspecified) | -1.5 | -0.2 | -3.9 | -2.7 | 0.3 | -4.0 | x | x
CCOC(=O)[C@]12CCCC=C1N(Cc1ccco1)C(=O)[C@H](CC(=O)NCc1ccccc1)C2 | -1.4 | x | 1.1 | 4.7* | x | 2.5 | 1.4 | 2.7
CCCn1c(=N)c(C#N)cc2c(=O)n3cccc(C)c3nc21 | x | x | x | x | 31.6 | x | x | x
O=C(Nc1c(C(=O)N2CCC(N3CCCCC3)CC2)oc2ccccc12)c1ccc(F)cc1 | -1.4 | 0.5 | -2.0 | 8.1* | -5.7 | 0.2 | 7.6* | 2.8
CCOc1ccccc1NC(=O)COC(=O)c1ccc2ccccc2n1 | -1.3 | -0.6 | 2.0 | 1.0 | 13.7 | 0.0 | x | x
O=C(NOCc1ccccc1)c1ccc(Cl)cc1 | 0.8 | 0.4 | 2.0 | 8.6* | -0.8 | 6.3 | 10.9* | 6.2*
CCCn1cc(CN2CCCC(C(=O)c3ccc4c(c3)OCO4)C2)c(C)n1 (stereo unspecified) | -0.4 | 0.8 | -1.9 | -0.1 | 2.4 | 2.3 | x | x
C[n+]1ccc(CC2C(=[N+]([O-])[O-])C=Nc3ncnn32)cc1 (stereo unspecified) | -1.2 | 2.2 | 1.8 | 0.9 | x | 1.9 | x | x
C=CCNc1nc(NCc2ccc(NC(C)=O)cc2)c2sc(-c3ccccc3)cc2n1 | 2.0* | x | 0.6 | 6.4* | x | 12.1* | 7.8* | 5.7*
COc1ccc(CNC(=O)CSc2nnc(NC(=O)c3ccccc3F)s2)cc1 | -0.8 | 0.4 | -2.6 | -0.1 | 6.1 | 0.8 | x | x
COCC(=O)N/N=C\c1ccccc1OC/C=C/c1ccccc1 | -0.7 | 1.3 | 1.4 | 8.1* | -0.2 | 11.4* | 3.5 | 4.8*
O=C(NCCCN1CCOCC1)c1ccc(NS(=O)(=O)c2cccc([N+](=O)[O-])c2)cc1 | -0.8 | 1.4 | 0.4 | -0.1 | -0.2 | -1.8 | x | x
Cn1c(SCc2ccccc2)nc2c1c(=O)[nH]c(=O)n2C | -0.6 | -0.7 | -1.9 | 0.1 | 4.2 | -1.3 | x | x
CCc1nnc(NS(=O)(=O)c2ccc(NC(=O)c3cccc(Br)c3)cc2)s1 | -0.2 | -0.3 | 2.2 | 4.5* | 2.6 | 0.1 | 1.2 | 0.1
CCN(CC)c1ccc(C(=O)NNC(=O)c2cccn2C)cc1 | 0.6 | 4.7* | 2.0 | 5.1* | 31.8 | 10.7* | 6.1* | 5.5*
CCN(CC)C(=O)c1ncn2c1C(=O)N[C@H](C)C2 | -0.5 | x | 1.4 | -0.6 | x | -2.1 | x | x
CC(C)(C)c1ccc(S(=O)(=O)N2CCN(c3ncccn3)CC2)cc1 | -1.4 | 0.8 | -0.6 | -0.4 | 0.3 | 0.6 | x | x
Cc1ccc(C2=NNC(c3cccc(F)c3)S2)cc1 (stereo unspecified) | 1.6* | -1.8 | 13.8* | 9.5* | 4.0 | 17.4* | 11.4* | 5.2*
SMILES | ssDAF12 agonist | DAX1 inh-1 | hcDAF-12 act | DAX1 inh-2 | AHR activator | hgDAF-12 ag | DAX1 conf | SF1 AF2mut Luc
CC(CC(=O)c1cccs1)CC(=O)c1cccs1 | -1.1 | 0.7 | 1.0 | 2.1 | 1.1 | 6.2 | x | x
Cc1nn(-c2ccccc2)c(N)c1C(O)(C(F)(F)F)C(F)(F)F | -1.2 | 1.5 | -0.9 | -0.1 | 1.7 | -1.3 | x | x
C/C(=N\NC(=O)c1ccccc1O)c1ccc(NC(=O)Cc2ccccc2)cc1 | 0.4 | 0.5 | 2.7 | 7.2* | 52.5* | 7.8 | 6.3* | 3.6*
Cc1cccc(C(=O)Nc2nnc(SCC(=O)NCc3ccco3)s2)c1 | 0.4 | 0.8 | 0.1 | 5.6* | 36.6 | 9.1 | 2.9 | 2.5
Cc1ccc(C(C(=O)NC2CCCCC2)N(Cc2cccnc2)C(=O)c2csnn2)cc1 (stereo unspecified) | -0.8 | -0.5 | -1.1 | -0.1 | -3.0 | 0.3 | x | x
Cc1ccc(S(=O)(=O)N2CCC(C(=O)NCCCN3CCCC3=O)CC2)cc1C | -1.3 | 0.5 | -0.1 | -0.6 | 2.4 | 0.3 | x | x
Cc1ccsc1C(=O)NCCc1c[nH]c2ccccc12 | 0.6 | 1.8 | 0.8 | 4.6* | 9.8 | 8.4 | 5.9* | 2.9*
Cc1ccc(CONC(=O)c2ccc(C)cc2)cc1 | 0.9 | 2.9 | 0.5 | 5.9* | -0.7 | 8.8 | 5.9* | 3.5*
COc1ccccc1-c1cc(C(=O)N2CCN(c3ccc(F)cc3)CC2)no1 | -0.7 | -0.4 | -1.2 | 0.4 | -0.5 | 1.7 | x | x
COc1cc(CN2CCN(C(O)(c3ccccc3)c3ccccc3)CC2)cc(OC)c1OC | -1.2 | 0.1 | -2.6 | 0.0 | x | 0.1 | x | x
C=C1[C@@H](CCO)N(S(=O)C(C)(C)C)C[C@@H]1C (stereo partly specified) | 0.3 | x | -1.1 | 0.5 | x | -0.3 | x | x
CN(C(=O)C1CCC(=O)N(Cc2cccc(F)c2)C1)C1CCCCC1 (stereo unspecified) | 0.5 | 2.0 | 0.4 | 5.2* | 8.0 | 8.4 | 4.0* | 2.3
